The values below come from the supplement of paper PMC8728848.

Assay in all cases: glycan array binding signal (z-score within array); higher = stronger binding
Conditions in all cases: glycan notation: IUPAC condensed, linker removed

The target in assay [1] is GlcNAc(b1-2)[GlcNAc(b1-4)]Man(a1-3)[GlcNAc(b1-2)Man(a1-6)]Man(b1-4)GlcNAc(b1-4)GlcNAc. The method in brief: (§1)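 Glycan array binding is given as a within-array Z-score, which can be read as non-binding when negative. The arrays, 3228 of them, came from the Consortium for Functional Glycomics database and were retained only where the protein sequence was available. Z-scores were averaged across arrays of the same protein sequence at different concentrations or buffers and across linkers.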

In assay [2] the target is GlcNAc(b1-3)Gal(b1-4)GlcNAc(b1-3)Gal(b1-4)GlcNAc(b1-3)GalNAc. The method in brief:
as §1

The target of assay [3] is Man(a1-2)Man(a1-2)Man(a1-3)Man. The method in brief:
as §1

The target of assay [4] is Man(a1-2)Man(a1-2)Man(a1-3)[Man(a1-2)Man(a1-3)[Man(a1-2)Man(a1-6)]Man(a1-6)]Man(b1-4)GlcNAc(b1-4)GlcNAc. The method in brief: as §1
Assay [5] deals with Man(a1-2)Man(a1-2)Man(a1-3)[Man(a1-2)Man(a1-6)[Man(a1-3)]Man(a1-6)]Man(b1-4)GlcNAc(b1-4)GlcNAc. The method in brief: as §1
Assay [6] has as its target Man(a1-2)Man(a1-3)[Man(a1-3)[Man(a1-6)]Man(a1-6)]Man(b1-4)GlcNAc(b1-4)GlcNAc. The method in brief: as §1
In assay [7] the target is Man(a1-2)Man(a1-3)[Man(a1-6)]Man(a1-6)[Man(a1-2)Man(a1-3)]Man(b1-4)GlcNAc(b1-4)GlcNAc. The method in brief:
as §1

The target in assay [8] is Man(a1-2)Man(a1-6)[Man(a1-3)]Man(a1-6)[Man(a1-2)Man(a1-2)Man(a1-3)]Man(b1-4)GlcNAc(b1-4)GlcNAc. The method in brief: as §1
Assay [9] has as its target Man(a1-3)[Man(a1-6)]Man(a1-6)[Man(a1-2)Man(a1-3)]Man(b1-4)GlcNAc(b1-4)GlcNAc. The method in brief: as §1
The target in assay [10] is Man(a1-3)[Man(a1-6)]Man(a1-6)[Man(a1-3)]Man(b1-4)GlcNAc(b1-4)GlcNAc. The method in brief:
as §1

For assay [11], the target named is Man(a1-3)[Man(a1-6)]Man(b1-4)GlcNAc(b1-4)GlcNAc. The method in brief: as §1
Assay [12] addresses Neu5Ac(a2-3)Gal(b1-4)GlcNAc(b1-2)Man(a1-3)[GlcNAc(b1-4)][Neu5Ac(a2-3)Gal(b1-4)GlcNAc(b1-2)Man(a1-6)]Man(b1-4)GlcNAc(b1-4)GlcNAc. The method in brief:
as §1

Assay [13] has as its target Neu5Ac(a2-3)Gal(b1-4)GlcNAc(b1-3)[Neu5Ac(a2-3)Gal(b1-4)GlcNAc(b1-6)]GalNAc. The method in brief: as §1
The target in assay [14] is Neu5Ac(a2-3)Gal(b1-4)[Fuc(a1-3)]GlcNAc(b1-6)[Gal(b1-3)]GalNAc. The method in brief: as §1
In assay [15] the target is Neu5Ac(a2-3)Gal6S(b1-4)GlcNAc. The method in brief: as §1
In assay [16] the target is Neu5Ac(a2-3)[GalNAc(b1-4)]Gal(b1-4)GlcNAc. The method in brief:
as §1

In assay [17] the target is Neu5Ac(a2-6)Gal(b1-4)GlcNAc. The method in brief:
as §1

For assay [18], the target named is Neu5Ac(a2-6)Gal(b1-4)GlcNAc(b1-3)Gal(b1-4)GlcNAc(b1-2)Man(a1-3)[Neu5Ac(a2-6)Gal(b1-4)GlcNAc(b1-3)Gal(b1-4)GlcNAc(b1-2)Man(a1-6)]GalNAc. The method in brief: as §1
Assay [19] concerns the target Neu5Ac(a2-6)Gal(b1-4)GlcNAc(b1-6)[Gal(b1-3)GlcNAc(b1-3)]Gal(b1-4)Glc. The method in brief:
as §1

The target of assay [20] is Neu5Ac(a2-8)Neu5Ac(a2-3)[Gal(b1-3)GalNAc(b1-4)]Gal(b1-4)Glc. The method in brief:
as §1

Assay [21] concerns the target Neu5Ac(a2-8)Neu5Ac(a2-8)Neu5Ac(a2-8)Neu5Ac(a2-3)[GalNAc(b1-4)]Gal(b1-4)Glc. The method in brief: as §1
The target of assay [22] is Neu5Gc(a2-3)Gal(b1-4)GlcNAc(b1-3)Gal(b1-4)GlcNAc(b1-2)Man(a1-3)[Neu5Gc(a2-3)Gal(b1-4)GlcNAc(b1-3)Gal(b1-4)GlcNAc(b1-2)Man(a1-6)]Man(b1-4)GlcNAc(b1-4)GlcNAc. The method in brief:
as §1

Assay [23] has as its target Neu5Gc(a2-3)Gal(b1-4)[Fuc(a1-3)]GlcNAc. The method in brief: as §1
In assay [24] the target is Neu5Gc(a2-8)Neu5Gc(a2-3)Gal(b1-4)GlcNAc. The method in brief:
as §1

The entries come from a sample that favours the strongest signals as a whole.

B1: Nictaba (Nicotiana tabacum), Q94EW1 (protein)
chain: MQGQWIAARDLSITWVDNPQYWTWKTVDPNIEVAELRRVAWLDIYGKIETKNLIRKTSYAVYLVFKLTDNPRELERATASLRFVNEVAEGAGIEGTTVFISKKKKLPGELGRFPHLRSDGWLEIKLGEFFNNLGEDGEVEMRLMEINDKTWKSGIIVKGFDIRPN
Regarding B1, the “glycan array binding signal (z-score)” value in assay [1] is -0.101; in [2], -0.388; in assay [3], -0.29; in assay [4], 3.93; in assay [5], 4; in assay [6], 4.38. Moreover, the “glycan array binding signal (z-score)” value in assay [7] is 4.07; in assay [8], 4.83; in [9], 6.51; in assay [10], 4.21; in assay [11], 3.44; in assay [12], -0.37. The “glycan array binding signal (z-score)” value is -0.389 in assay [13]; -0.249 in [14]; -0.272 in [15]; -0.269 in assay [16]; -0.276 in assay [17]; 1.27 in assay [18]. Besides, the “glycan array binding signal (z-score)” value in [19] is -0.387; in [20], -0.3; in [21] it was -0.244; in assay [22] it was 0.883; in assay [23] it was -0.366; in assay [24], -0.388.
